PubChem BioAssay (NCI)
About 83,000 compounds went through this panel and 20% of them were active in at least one assay; those are over-represented in the sample as a whole.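 Single-dose data. Exposure time 48 hours. Values below 10 considered active.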 Activity calls are given as the source filed them.

Legend:
Experiment in all cases: NCI-60 one-dose screen, 48 h (100 = growth as untreated, 0 = no growth, -100 = all killed)
HCT-15 colon = settings: 10 µM unless noted
HT29 colon = settings: 10 µM unless noted
SNB-75 CNS = settings: 10 µM unless noted
SNB-19 CNS = settings: 10 µM unless noted
U251 CNS = settings: 10 µM unless noted
PC-3 prostate = settings: 10 µM unless noted
SK-MEL-5 melanoma = settings: 10 µM unless noted
UACC-62 melanoma = settings: 10 µM unless noted
LOX IMVI melanoma = settings: 10 µM unless noted
SK-MEL-28 melanoma = settings: 10 µM unless noted
EKVX NSCLC = settings: 10 µM unless noted
SN12C renal = settings: 10 µM unless noted
UO-31 renal = settings: 10 µM unless noted
TK-10 renal = settings: 10 µM unless noted
ACHN renal = settings: 10 µM unless noted
CAKI-1 renal = settings: 10 µM
CCRF-CEM leukemia = settings: 10 µM unless noted
MOLT-4 leukemia = settings: 10 µM unless noted
A498 renal = settings: 10 µM unless noted

Measured: growth

CCN1CCN(c2cc(C(=O)Nc3nc4ccc(Oc5ccnc(C(=O)NC)c5)cc4s3)cc(C(F)(F)F)c2)CC1
inactive: HCT-15 colon 26.9% | HT29 colon 18.5% | SNB-75 CNS 88.7% | SNB-19 CNS 111% | U251 CNS 76.8% | PC-3 prostate 55.6% | SK-MEL-5 melanoma 63.6% | UACC-62 melanoma 90.7% | LOX IMVI melanoma 34.6% | SK-MEL-28 melanoma 76.8% | EKVX NSCLC 92.5% | SN12C renal 75.2% | TK-10 renal 100% | ACHN renal 66% | CAKI-1 renal 84.5% | CCRF-CEM leukemia 65% | MOLT-4 leukemia 52.3%
active: UO-31 renal -63.3%

CN1CCN(c2nc(-c3cnc4ccccc4n3)cc3ccccc23)CC1
inactive: HT29 colon 21.3% | SNB-75 CNS 72.7% | SNB-19 CNS 81.1% | U251 CNS 68% | PC-3 prostate 70.8% | SK-MEL-5 melanoma 66.4% | LOX IMVI melanoma 20% | SK-MEL-28 melanoma 30.9% | EKVX NSCLC 84.9% | SN12C renal 72.6% | UO-31 renal 63.2% | TK-10 renal 99.9% | ACHN renal 84% | CAKI-1 renal 64.1% | CCRF-CEM leukemia 55.6% | MOLT-4 leukemia 54.9%
active: HCT-15 colon 7.27% | UACC-62 melanoma -7.14%

C[C@@H]1C[C@H]2C(=O)OCC(NC(=O)[C@H](Cc3cc(F)cc(F)c3)NC(=O)Nc3ccc(Cl)cc3F)C(=O)N3CCC[C@H]3C(=O)N3CCCC[C@H]3C(=O)N[C@@H](C)C(=O)N2C1 (some centres undefined)
inactive: HCT-15 colon 11.1% | HT29 colon 15.6% | SNB-75 CNS 46.8% | SNB-19 CNS 24.4% | U251 CNS 28.8% | PC-3 prostate 17.3% | UACC-62 melanoma 26.7% | SK-MEL-28 melanoma 39.7% | EKVX NSCLC 27.7% | SN12C renal 18.2% | UO-31 renal 30% | TK-10 renal 52.8% | ACHN renal 26% | CAKI-1 renal 21.5% | CCRF-CEM leukemia 31.3% | MOLT-4 leukemia 33.2%
active: SK-MEL-5 melanoma -12.3% | LOX IMVI melanoma 4.29%

CC1CCc2c(sc3nc(SCC(=O)N/N=C/c4ccc(Cl)cc4)n(-c4ccccc4)c(=O)c23)C1 (centres undefined)
inactive: HCT-15 colon 96.3% | HT29 colon 107% | SNB-75 CNS 98.5% | SNB-19 CNS 81.6% | U251 CNS 93.9% | PC-3 prostate 95.3% | SK-MEL-5 melanoma 104% | UACC-62 melanoma 92.8% | LOX IMVI melanoma 84.1% | SK-MEL-28 melanoma 102% | EKVX NSCLC 103% | SN12C renal 95.6% | UO-31 renal 94.2% | TK-10 renal 114% | ACHN renal 81.1% | CAKI-1 renal 75.1% | CCRF-CEM leukemia 109% | MOLT-4 leukemia 110%

O=C1Nc2cc(OC(F)(F)F)ccc2Oc2ccc(-c3ccnc(N4CCNCC4)c3)cc21
active: HCT-15 colon -51.4% | HT29 colon -72.7% | SNB-75 CNS -5.02% | U251 CNS -78.6% | SK-MEL-5 melanoma -85.3% | UACC-62 melanoma -70.7% | LOX IMVI melanoma -85.8% | SK-MEL-28 melanoma -80.9% | SN12C renal -26.9% | UO-31 renal 1.72% | ACHN renal 2.57% | CAKI-1 renal -36.1% | CCRF-CEM leukemia -6.19% | MOLT-4 leukemia -0.166%
inactive: SNB-19 CNS 27.2% | PC-3 prostate 13.8% | EKVX NSCLC 41.2% | TK-10 renal 27.8%

Cc1cn(-c2cc(NC(=O)c3cncc(C#Cc4cnc5ccc(O[C@H]6CCOC6)nn45)c3)cc(C(F)(F)F)c2)cn1
inactive: HCT-15 colon 82.8% | HT29 colon 69% | SNB-75 CNS 92.9% | SNB-19 CNS 117% | U251 CNS 105% | PC-3 prostate 96.5% | SK-MEL-5 melanoma 70.6% | UACC-62 melanoma 70.6% | LOX IMVI melanoma 62.6% | SK-MEL-28 melanoma 76.3% | EKVX NSCLC 89.9% | SN12C renal 72% | UO-31 renal 55.7% | TK-10 renal 133% | ACHN renal 87.7% | CAKI-1 renal 88.5% | CCRF-CEM leukemia 95.6% | MOLT-4 leukemia 88.9%

c1ccc(-c2n(Cc3ccc4ccccc4c3)c3c4ccccc4c4ccccc4c3[n+]2Cc2ccc3ccccc3c2)cc1
active: HCT-15 colon -76.7% | HT29 colon -67.2% | SNB-75 CNS -54.3% | SNB-19 CNS -88.5% | U251 CNS -78.7% | PC-3 prostate -78.6% | SK-MEL-5 melanoma -98.5% | UACC-62 melanoma -87.6% | LOX IMVI melanoma -86.2% | SK-MEL-28 melanoma -87.3% | EKVX NSCLC -90.2% | SN12C renal -83.7% | UO-31 renal -88% | TK-10 renal -76.6% | ACHN renal -93.3% | CAKI-1 renal -92.5% | CCRF-CEM leukemia -18.9% | MOLT-4 leukemia -56%

COc1ccc(-c2nc3cc(Cl)c(Cl)cc3n2CC(=O)N=Nc2c(O)[nH]c3ccccc23)cc1
active: LOX IMVI melanoma 9.62%
inactive: HCT-15 colon 30.6% | HT29 colon 78.9% | SNB-75 CNS 60% | SNB-19 CNS 91.3% | U251 CNS 71% | PC-3 prostate 76.1% | SK-MEL-5 melanoma 53.6% | UACC-62 melanoma 68.1% | SK-MEL-28 melanoma 74.7% | EKVX NSCLC 72.4% | SN12C renal 38.4% | UO-31 renal 76.9% | TK-10 renal 95.7% | ACHN renal 50.8% | CAKI-1 renal 56.5% | CCRF-CEM leukemia 39.9% | MOLT-4 leukemia 47.4%

N#C/C(=C\c1ccc(N2CCCCC2)cc1)C(=O)Nc1sc2c(c1C#N)CCC2
active: CCRF-CEM leukemia -4.06%
inactive: HCT-15 colon 95% | HT29 colon 98.8% | SNB-75 CNS 86.8% | SNB-19 CNS 99.2% | U251 CNS 96.8% | PC-3 prostate 91.5% | SK-MEL-5 melanoma 98.7% | UACC-62 melanoma 90.2% | LOX IMVI melanoma 89.8% | SK-MEL-28 melanoma 95.2% | EKVX NSCLC 98.4% | SN12C renal 88.9% | UO-31 renal 91.2% | TK-10 renal 108% | ACHN renal 72.5% | CAKI-1 renal 84.8% | MOLT-4 leukemia 104%

COc1ccc(-c2nc3cc(Cl)c(Cl)cc3n2CC(=O)N=Nc2c(O)[nH]c3ccc(Br)cc23)cc1
active: HCT-15 colon -44.8% | HT29 colon -24% | U251 CNS -58% | PC-3 prostate -47.1% | UACC-62 melanoma 4.88% | LOX IMVI melanoma -77.9% | SK-MEL-28 melanoma -66.9% | EKVX NSCLC 4.81% | SN12C renal -20.1% | UO-31 renal -34.9% | TK-10 renal 6.26% | ACHN renal -83% | CAKI-1 renal -76.8%
inactive: SNB-75 CNS 47.3% | SNB-19 CNS 22% | SK-MEL-5 melanoma 51.5% | CCRF-CEM leukemia 39% | MOLT-4 leukemia 36.4%

CN1CCN(Cc2ccc(NC(=O)c3cncc(C#Cc4[nH]nc5ncncc45)c3)cc2C(F)(F)F)CC1
inactive: HCT-15 colon 65.4% | HT29 colon 25.8% | SNB-75 CNS 78.2% | SNB-19 CNS 97.3% | U251 CNS 76.8% | PC-3 prostate 81.3% | SK-MEL-5 melanoma 71.2% | UACC-62 melanoma 39.6% | LOX IMVI melanoma 13% | SK-MEL-28 melanoma 37.7% | EKVX NSCLC 108% | SN12C renal 48.1% | UO-31 renal 82.8% | TK-10 renal 94.7% | ACHN renal 59.1% | CAKI-1 renal 59.4% | CCRF-CEM leukemia 51% | MOLT-4 leukemia 47.2%

C(=C(\C1=NCCN1)n1cnc2ccccc21)/c1cccc2ccccc12
inactive: HCT-15 colon 88.2% | HT29 colon 95% | SNB-75 CNS 78.2% | SNB-19 CNS 88.8% | U251 CNS 94.6% | PC-3 prostate 78.6% | SK-MEL-5 melanoma 87.3% | UACC-62 melanoma 88.1% | LOX IMVI melanoma 83.8% | SK-MEL-28 melanoma 93.8% | EKVX NSCLC 87.2% | SN12C renal 85.4% | UO-31 renal 62.2% | TK-10 renal 90.9% | ACHN renal 87.2% | CAKI-1 renal 68.7% | CCRF-CEM leukemia 91.1% | MOLT-4 leukemia 93.2%

COc1cc([C@H]2OC[C@H]3[C@@H]2CO[C@@H]3c2ccc(O)c(OC)c2)ccc1O
inactive: HCT-15 colon 88.4% | HT29 colon 92.8% | SNB-75 CNS 87.9% | SNB-19 CNS 104% | U251 CNS 97% | PC-3 prostate 82.6% | SK-MEL-5 melanoma 57.3% | UACC-62 melanoma 91% | SK-MEL-28 melanoma 93.5% | EKVX NSCLC 80.3% | SN12C renal 74.6% | UO-31 renal 83.1% | ACHN renal 93.5% | A498 renal 112% | CCRF-CEM leukemia 94.2% | MOLT-4 leukemia 109%
active: LOX IMVI melanoma 9.99%

Nc1nc(-c2cccc([N+](=O)[O-])c2)c(N=Nc2cccc(Cl)c2)s1
inactive: HCT-15 colon 16.3% | HT29 colon 40.7% | SNB-75 CNS 40.3% | SNB-19 CNS 73.9% | U251 CNS 44.3% | PC-3 prostate 37.6% | SK-MEL-5 melanoma 39.9% | UACC-62 melanoma 32.9% | LOX IMVI melanoma 24.5% | SK-MEL-28 melanoma 75.6% | EKVX NSCLC 41.9% | SN12C renal 53.2% | UO-31 renal 33.5% | TK-10 renal 71.7% | ACHN renal 48.6% | CAKI-1 renal 23.2% | CCRF-CEM leukemia 36% | MOLT-4 leukemia 26.5%

COc1cc(-c2nc(SCc3ccc(C)cc3)[nH]c(=O)c2C#N)ccc1OCc1ccccc1
inactive: HCT-15 colon 97.9% | HT29 colon 109% | SNB-75 CNS 96.6% | SNB-19 CNS 97.2% | U251 CNS 102% | PC-3 prostate 107% | SK-MEL-5 melanoma 87.8% | UACC-62 melanoma 97.8% | LOX IMVI melanoma 114% | SK-MEL-28 melanoma 101% | EKVX NSCLC 107% | SN12C renal 116% | UO-31 renal 91.8% | TK-10 renal 101% | ACHN renal 105% | CAKI-1 renal 95.2% | CCRF-CEM leukemia 116% | MOLT-4 leukemia 129%
